Assay results: PubChem BioAssay AID1778 (Sanford-Burnham Center for Chemical Genomics, 2009)
“And” between values parts separate entries of the source, which are not always exact repeats. Identical values can stand only once. About 260 (0.09%) of roughly 290,000 compounds were called active. The sample holds actives, similar compounds and a random draw of the others, so the mix is not that of the screen. Measured potencies and affinities stand elsewhere. A number with no mark means an inactive call. Cut-off read from the data, not from the text of the source: active = inhibition above about 50%; inactive = the rest.

These compounds were tested against Kappa-type opioid receptor (Homo sapiens) (UniProt P41145) (assay: kappa opioid receptor blockers – cell-based, luminescence, uHTS (AID 1778)). Conditions: KOR beta-arrestin recruitment, antagonist mode, active compounds read high; at 10 µM unless noted.
Kappa-type opioid receptor (Homo sapiens), sequence (P41145 whole entry, looked up): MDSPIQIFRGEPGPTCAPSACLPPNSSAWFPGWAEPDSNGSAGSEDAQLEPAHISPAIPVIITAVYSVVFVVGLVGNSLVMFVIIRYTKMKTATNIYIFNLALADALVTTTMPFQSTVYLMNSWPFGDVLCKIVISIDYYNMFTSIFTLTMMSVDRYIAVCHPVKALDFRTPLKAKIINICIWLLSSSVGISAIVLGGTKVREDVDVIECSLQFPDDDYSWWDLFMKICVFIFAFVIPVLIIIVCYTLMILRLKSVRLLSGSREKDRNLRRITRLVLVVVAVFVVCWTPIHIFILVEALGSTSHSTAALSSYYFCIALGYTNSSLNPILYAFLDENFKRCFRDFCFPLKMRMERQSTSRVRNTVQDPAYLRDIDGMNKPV

Q: CCOC(=O)C1(Cc2ccccc2)CCN(Cc2cc(OC)c3c(c2)OCO3)CC1 was tested. Which inhibition did it give?
A: -13.9% [at 20 µM]

Q: With O=C(CC1C(=O)NCCN1Cc1cccc(Oc2ccccc2)c1)NCCCn1cccn1 (centres undefined) as the compound, how does the inhibition read?
A: -2.5%

Q: Which inhibition does the source give for O=C(N/N=C(\c1ccccc1)c1cccnc1)c1cc(O)ccc1O here?
A: -0.3%

Q: COc1ccc(OC)c(NC(=O)Nc2ccc3c(c2)OCO3)c1 was tested. Which inhibition did it give?
A: -10.5%

Q: Which inhibition does the source give for Cc1ccc(COC(=O)c2nn(C)c(=O)c3ccccc23)cc1 here?
A: -20%

Q: Cn1cnnc1SCC(=O)Nc1ccc(OC(F)F)cc1 was tested. Which inhibition did it give?
A: -3.3%

Q: With COC(=O)C1=CN(C2CC2)C=C(C(=O)OC)C1c1ccc(C(F)(F)F)cc1 as the compound, how does the inhibition read?
A: -9.8% [at 20 µM]

Q: Which inhibition does the source give for CC(C)(C)C(=O)/C(C#N)=C/c1cccs1 here?
A: 1.1%

Q: CC(C)(C)c1ccc(OCc2cnc(Cl)s2)cc1 was tested. Which inhibition did it give?
A: -46.2% [at 20 µM]

Q: c1cnc2c(c1)ccc1cccnc12 was tested. Which inhibition did it give?
A: -30.1% and 19.4%

Q: For O=C(NNC1=Nc2ccccc2SC1)c1ccc(F)cc1, which inhibition is on record?
A: 30.4%

Q: With CC1(C)CC(=O)CC(=Nc2ccc3[nH]c(=O)[nH]c3c2)C1 as the compound, how does the inhibition read?
A: 17.9%

Q: Which inhibition does the source give for CCCC(=O)N(C1CC(C)C(C#N)(C#N)C1(C#N)C#N)N(C)C (centres undefined) here?
A: 85.4% (active)

Q: Which inhibition does the source give for COc1ccc(-c2nc(C)sc2CC(=O)O)cc1 here?
A: -5.7%

Q: For CC(C)Cc1nc2oc3c(Cl)ncnc3c2c2c1CCC2, which inhibition is on record?
A: 32.2%

Q: With COc1cccc(NC(=O)CSc2ccc3nnc(-c4ccccn4)n3n2)c1 as the compound, how does the inhibition read?
A: 3%

Q: How did the inhibition turn out when O=C(OCCCOc1ccc(F)cc1)c1ccc(O)cc1O was run?
A: -20.5%

Q: Which inhibition does the source give for COc1ccc(C[C@H]2CN3C(=NC[C@@H]3Cc3ccc(O)cc3)N2C[C@H](C)NC(=O)c2ccc(C)c(Br)c2)cc1 here?
A: 15.3%

Q: Which inhibition does the source give for COCCN=c1scc(-c2ccc3c(c2)NC(=O)CO3)n1/N=C(\C)c1ccc(O)cc1 here?
A: 15.8%

Q: How did the inhibition turn out when O=C(Cn1ncc2ccccc21)N1CCc2ccccc21 was run?
A: 1.2%

Q: O=C(NCc1cccnc1)C1c2ccccc2C(=O)N1C1CCCCCC1 (centres undefined) was tested. Which inhibition did it give?
A: -16.6%

Q: With CC(=O)N(C1CC(C)C(C#N)(C#N)C1(C#N)C#N)N(C)C (centres undefined) as the compound, how does the inhibition read?
A: 17.9% [at 20 µM]

Q: How did the inhibition turn out when CN(C)S(=O)(=O)c1cccc(N=C2SCCN2Cc2ccccc2)c1 was run?
A: -13.6%

Q: How did the inhibition turn out when CCN1CCN(CC(=O)N2N=C(c3cccs3)CC2c2ccc(F)cc2)C(=O)C1=O (centres undefined) was run?
A: 0.6%

Q: How did the inhibition turn out when COCc1nnc(NC(=O)c2ccc(NC(C)=O)cc2)s1 was run?
A: 21%

Q: How did the inhibition turn out when O=C(CCN1CCN(c2ccccc2)CC1)Nc1nccs1 was run?
A: 11.6%

Q: With CCOC(=O)c1cc2cc(CC(=O)c3ccc(OCC)cc3O)ccc2o1 as the compound, how does the inhibition read?
A: -2%

Q: How did the inhibition turn out when O=C(CSc1nnc2c(Cl)cc(C(F)(F)F)cn12)N(Cc1ccccc1)Cc1ccccc1 was run?
A: 1%

Q: How did the inhibition turn out when CCC(C(=O)OC)n1cnc2c(nnn2-c2ccccc2)c1=O (centres undefined) was run?
A: -16.1% [at 20 µM]

Q: Cc1ccc(NC(=S)NCCN2CCOCC2)cc1C was tested. Which inhibition did it give?
A: 16.7%

Q: How did the inhibition turn out when Cc1ccc(/C=C2\SC(=S)N(c3cccnc3)C2=O)cc1 was run?
A: -11.9%

Q: For COc1cccc(NC(=O)CSc2nc3ccccc3n2C)c1, which inhibition is on record?
A: 2.2%

Q: For Oc1[nH]c2ccccc2c1C=Nc1ccc2c(c1)OCO2, which inhibition is on record?
A: -33.1%

Q: Cc1[nH]c2ccccc2c1/C=N/n1cnnc1 was tested. Which inhibition did it give?
A: -34.7%

Q: For CCNCc1cc(Cl)c(OCc2ccccc2)c(OCC)c1, which inhibition is on record?
A: 12.3%

Q: For C/C(=N\NC(=O)c1cccc(Br)c1)c1cccnc1, which inhibition is on record?
A: -7.4%

Q: CCN(CC)S(=O)(=O)c1ccc(C(=O)NCC(=O)N/N=C/c2ccccc2OC)cc1 was tested. Which inhibition did it give?
A: -11.7%

Q: For CC(C)[C@H](NC(=O)[C@@H]1Cc2ccccc2CN1)C(=O)Nc1ccc2c(c1)OCCO2, which inhibition is on record?
A: -1.1%

Q: With CCS(=O)(=O)c1ccc(OC)c(N=Nc2ccc(O)c3ncccc23)c1 as the compound, how does the inhibition read?
A: 1.8%

Q: How did the inhibition turn out when O=[N+]([O-])c1ccccc1OC/C(=N\O)c1ccccc1 was run?
A: 13.6%

Q: Cc1ccc(C(=O)Nc2nnc(-c3ccco3)o2)cc1C was tested. Which inhibition did it give?
A: 40.8%

Q: CC1CN(C(=S)SCC(=O)c2ccc(Cl)cc2)CC(C)O1 (centres undefined) was tested. Which inhibition did it give?
A: 21.8%

Q: With COc1ccc(CNC(=O)C2CCC(CNS(=O)(=O)c3ccc(C)cc3)CC2)cc1 (centres undefined) as the compound, how does the inhibition read?
A: 5.5%

Q: For CC1=C/C(=N\NC(=S)NCCc2ccccc2)CC(C)(C)C1, which inhibition is on record?
A: -16.1%

Q: For Cc1nn(C)cc1S(=O)(=O)Nc1ccc(F)c(F)c1, which inhibition is on record?
A: 9%

Q: O=C(NNc1nc2c(F)cc(F)cc2s1)c1ccccc1 was tested. Which inhibition did it give?
A: 30.3%

Q: For Fc1ccc(NC(=S)NC2CC3CCC(C2)N3Cc2ccco2)cc1 (centres undefined), which inhibition is on record?
A: 22.9% [at 20 µM]

Q: For O=C(NCC1CCCO1)C(c1ccc(F)cc1)N(Cc1ccc2c(c1)OCO2)C(=O)c1ccc(CN2CCOCC2)o1 (centres undefined), which inhibition is on record?
A: -17.9% [at 20 µM]

Q: CN(Cc1ccccc1)c1ccc(C(CC(N)=O)NC(=O)c2ccccc2)cc1[N+](=O)[O-] (centres undefined) was tested. Which inhibition did it give?
A: -1.2% [at 20 µM]

Q: Which inhibition does the source give for COc1ccc(C(=O)CSc2ncn[nH]2)cc1OC here?
A: 16.2%

Q: How did the inhibition turn out when Cc1ccc(S(=O)(=O)N(Cc2cc3ccc(C)cc3[nH]c2=O)c2ccccc2)cc1 was run?
A: 17.5%

Q: How did the inhibition turn out when COc1ccc(C(NC(=O)c2ccc(=O)[nH]c2)C(=O)Nc2ccc(C(C)C)cc2)cc1 (centres undefined) was run?
A: -5%

Q: Which inhibition does the source give for COc1ccc(C(=O)/C=C/C(=O)N(Cc2ccc(F)cc2)C(C(=O)NC2CCCCC2)c2ccncc2)c(O)c1 (centres undefined) here?
A: 6.8%

Q: O=C1OC(c2cccs2)=N/C1=C\c1ccc(-c2cccc(Cl)c2)o1 was tested. Which inhibition did it give?
A: -15.5%

Q: COc1ccc(N2CCN(CCCNC(=O)Cn3c(=O)c4cccn4c4ccccc43)CC2)cc1 was tested. Which inhibition did it give?
A: 47.8%

Q: O=C(CSc1nc2ccsc2c(=O)n1CC1CCC(C(=O)O)CC1)c1ccc(F)cc1 (centres undefined) was tested. Which inhibition did it give?
A: 18.5%

Q: How did the inhibition turn out when Cc1ccc(S(=O)(=O)N2CCOCC2)cc1C(=O)NC1CCSc2ccccc21 (centres undefined) was run?
A: 27.2%

Q: Which inhibition does the source give for Cc1ccc(C)c(NC(=S)NC(NC(=O)OCc2ccccc2)C(Cl)(Cl)Cl)c1 (centres undefined) here?
A: -2%

Q: Which inhibition does the source give for O=C(Oc1c(Cl)cc(Cl)c2cccnc12)c1cccc([N+](=O)[O-])c1 here?
A: 99.6% (active)

Q: Cn1cccc1CNC(=S)Nc1ccccc1Cl was tested. Which inhibition did it give?
A: 28.1%

Q: How did the inhibition turn out when O=C(C1CC1)N1N=C(c2ccc(F)cc2)CC1(O)C(F)(F)F (centres undefined) was run?
A: 26.6% [at 20 µM]

Q: Which inhibition does the source give for C/C(=N\NC(=O)COc1ccccc1-c1ccccc1)c1ccccn1 here?
A: 99% (active)

Q: Which inhibition does the source give for O=C(c1cc(F)ccc1F)C1CCCN(C(=O)CCCN2CCCCC2=O)C1 (centres undefined) here?
A: 20.7%

Q: With N=C1SCC(=O)N1c1ccccc1Cl as the compound, how does the inhibition read?
A: 16.3%

Q: With N=C1SC(c2ccccc2)C(=O)N1c1ncc(Cc2ccccc2)s1 (centres undefined) as the compound, how does the inhibition read?
A: 1.3%

Q: With COc1ccc(N2CCN(C(=S)NC(=O)c3cccs3)CC2)c([N+](=O)[O-])c1 as the compound, how does the inhibition read?
A: 4.6%

Q: CC(=O)c1cc2c(ccc3ccccc32)oc1=O was tested. Which inhibition did it give?
A: -8.6%

Q: Which inhibition does the source give for Cc1ccccc1CN(C)C(=O)CNC(=O)c1ccc2ccccc2c1 here?
A: -14.6%

Q: Which inhibition does the source give for Cc1ccc(S(=O)(=O)NN)c(C)c1N1CCCC1=O here?
A: 24.2%

Q: Which inhibition does the source give for COc1ccc(CNC(=O)C2CCC(=O)N(CCCN3CCCC3=O)C2)c(OC)c1 (centres undefined) here?
A: -21.5%

Q: How did the inhibition turn out when C=CCNCC(=O)Nc1ccccc1SCC(=O)Nc1ccsc1C(=O)OC was run?
A: -29% [at 20 µM]

Q: For Cc1ccc(NC(=O)c2nc(S(=O)(=O)Cc3ccccc3)ncc2Cl)cc1, which inhibition is on record?
A: 14%

Q: Which inhibition does the source give for O=[N+]([O-])c1cc(CN2CCN(c3ccccc3)CC2)c(O)c2ncccc12 here?
A: 12% [at 20 µM]

Q: With COC(=O)c1sc(N)c(C(=O)OC)c1CSc1nnnn1C as the compound, how does the inhibition read?
A: -5.2%

Q: Which inhibition does the source give for O=C(O)c1ccccc1Nc1cc(Cl)c2nonc2c1[N+](=O)[O-] here?
A: 34.1%

Q: For CN1CCN(C(=O)c2ccc(COc3ccc(Cl)cc3Cl)cc2)CC1, which inhibition is on record?
A: -29.5%

Q: With COc1ccc(C[C@@H]2CN3C(=NC[C@@H]3C)N2C[C@H](C)NC(=O)c2ccc(C)c(Br)c2)cc1 as the compound, how does the inhibition read?
A: 40%

Q: How did the inhibition turn out when CCC1CCC(C(=O)NC(C(=O)NCCc2ccc(S(N)(=O)=O)cc2)C(C)C)CC1 (centres undefined) was run?
A: -31%

Q: Which inhibition does the source give for Cc1cccc(N=Nc2ccc(O)c3ncccc23)c1 here?
A: 45.9%

Q: Which inhibition does the source give for COc1ccc(CS(=O)(=O)/C(Cl)=C(/Cl)C(=O)Nc2ccc(OC)nc2)cc1 here?
A: 40.1%

Q: Which inhibition does the source give for CCN1CCN(CCC(=O)Nc2ccc(C)cc2)CC1 here?
A: -48.9% [at 20 µM]

Q: Which inhibition does the source give for O=C(c1ccccc1)c1ccc(Sc2ccc([N+](=O)[O-])cc2)cc1 here?
A: 10.8%

Q: How did the inhibition turn out when N#CCC(=O)NNC(=S)NC(=O)C(c1ccccc1)c1ccccc1 was run?
A: -32.2% [at 20 µM]

Q: How did the inhibition turn out when COc1cc(/C=N/n2nnnc2N)ccc1OC(C)C was run?
A: 26.9%

Q: For CC1=NN(c2ccc(C)cc2)C(=O)/C1=C\C=C\c1ccccc1, which inhibition is on record?
A: -74.7%

Q: With O=C1/C(=C/c2cccnc2)SC(=S)N1c1ccc(O)cc1 as the compound, how does the inhibition read?
A: 30.3%

Q: How did the inhibition turn out when Cc1ccc(NC(=O)c2ccc(Nc3c([N+](=O)[O-])cc([N+](=O)[O-])cc3[N+](=O)[O-])cc2)cc1 was run?
A: 1.3%

Q: Which inhibition does the source give for Cc1ccc(S(=O)(=O)Nc2cccc3ncccc23)cc1 here?
A: 14.1%

Q: For CCOc1ccccc1C(=O)NC1CC2CCCC(C1)N2Cc1ccccc1 (centres undefined), which inhibition is on record?
A: 5.8%

Q: CCCOCn1cc(F)c(=O)[nH]c1=O was tested. Which inhibition did it give?
A: 20.7%

Q: With COc1ccccc1OC(C)C(=O)NNC(=S)NC1CCCC1 (centres undefined) as the compound, how does the inhibition read?
A: 1.5%

Q: With Cc1ccc(NC(=O)CC(C)CC(=O)NCc2ccccc2)cc1Cl (centres undefined) as the compound, how does the inhibition read?
A: -17.8%

Q: CC1CC2=C(NC(=S)NC2c2cccc(F)c2)/C(=C/c2cccc(F)c2)C1 (centres undefined) was tested. Which inhibition did it give?
A: 4.5%

Q: How did the inhibition turn out when Cc1oc2c(c(=O)c1C)C(=O)CC(c1ccccc1)C2 (centres undefined) was run?
A: -21.1%
